The values below come from PubChem BioAssay (EPA / NIEHS).

The target in experiment [1] is Luciferin 4-monooxygenase (Photinus pyralis) (UniProt P08659). Nature of the experiment: CCTE_Simmons_QuantiLum_inhib_2: CCTE's Firefly Luciferase Inhibition Assay, Simmons Lab (AID 2283767). A digest of the protocol:
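Cell-free QuantiLum luciferase, 5 ng/well; compounds 5 nM–87.5 uM final, 8 conc, 0.5% DMSO; 30 min, 37C, dark. Detection reagent (150 uM D-luciferin, 147 uM dATP, CoA, DTT, pH 7.8 final) injected per well, kinetic luminescence. Triplicate biological replicates.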

Experiment [2] in a line: ACEA_AR_agonist_AUC_viability: ACEA Biosciences xCELLigence Real-Time Cell Analysis on Androgen Receptor Agonism for Viability (AID 2283775).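 On AC50: viability read 80 hours after compound addition.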 A digest of the protocol:
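Viability endpoint from xCELLigence impedance in 22Rv1 prostate cells at 80 h. Eight-point series, 100 uM maximum final.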

The nature of experiment [3]: ACEA_AR_antagonist_AUC_viability: ACEA Biosciences xCELLigence Real-Time Cell Analysis on Androgen Receptor Antagonism for Viability (AID 2283776).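 Further: area under impedance growth curve at 80 h after dosing as viability; hits lower the growth signal relative to DMSO meaning cytotoxicity.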 The essentials:
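22Rv1 human prostate cancer cells were seeded on electrode plates, monitored overnight, then exposed to eight 1:4 dilutions from 100 uM final. Impedance-based growth kinetics at 80 h gave an AUC viability endpoint normalized to DMSO.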

Experiment [4] has as its target zebrafish Estrogen Receptor (ESR1), esr1 (gene 259252) (UniProt P57717). Kind of experiment: ATG_zfER1_XSP1: Attagene TRANS-FACTORIAL Multi-Species (XSP1) HepG2 Assay for zebrafish Estrogen Receptor (ESR1) (AID 2283772). The essentials: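 Trans-activation readout: transfected zebrafish ER-Gal4 drives a UAS reporter in human HepG2 liver cells. After 24 h compound exposure (medium containing 3 nM 6-alpha-fluorotestosterone), induced reporter transcripts were quantified by RT-PCR with capillary electrophoresis, relative to DMSO.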

In experiment [5] the test system is zebrafish Estrogen Receptor (ESR2B), gene 317733. Nature of the experiment: ATG_zfER2b_XSP1: Attagene TRANS-FACTORIAL Multi-Species (XSP1) HepG2 Assay for zebrafish Estrogen Receptor (ESR2B) (AID 2283773). The essentials: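 Human hepatoma HepG2, transiently transfected with multi-reporter units; exogenous zebrafish ESR2B-Gal4 activity measured. Exposure 24 h alongside 3 nM 6-alpha-fluorotestosterone to partly stimulate AR.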

Results filed as inconclusive are left out. Activity calls are given as the source filed them. How the source made its calls: active means hit-call score of the fitted dose curve at least 0.9, where 1 is the maximum; inconclusive means response in the unintended direction; inactive means score below 0.9.

Chain of zebrafish Estrogen Receptor (ESR1), esr1 (gene 259252) (P57717 whole entry, looked up, the tested form may be a part): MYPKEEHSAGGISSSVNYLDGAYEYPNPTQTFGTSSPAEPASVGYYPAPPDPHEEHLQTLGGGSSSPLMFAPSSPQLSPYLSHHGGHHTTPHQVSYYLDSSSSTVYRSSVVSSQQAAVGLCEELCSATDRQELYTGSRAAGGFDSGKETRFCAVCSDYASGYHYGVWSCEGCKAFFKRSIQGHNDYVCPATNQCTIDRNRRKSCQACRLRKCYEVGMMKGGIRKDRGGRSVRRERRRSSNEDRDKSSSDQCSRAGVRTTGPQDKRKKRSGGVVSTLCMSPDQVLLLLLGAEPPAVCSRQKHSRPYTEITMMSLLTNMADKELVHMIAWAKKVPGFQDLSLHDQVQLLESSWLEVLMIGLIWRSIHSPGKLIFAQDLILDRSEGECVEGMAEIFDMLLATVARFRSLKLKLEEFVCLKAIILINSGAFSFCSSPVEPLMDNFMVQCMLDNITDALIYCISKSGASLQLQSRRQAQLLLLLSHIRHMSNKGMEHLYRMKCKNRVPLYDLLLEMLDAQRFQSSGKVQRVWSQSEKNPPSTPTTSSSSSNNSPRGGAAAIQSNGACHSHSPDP
Chain of Luciferin 4-monooxygenase (Photinus pyralis) (P08659 whole entry, looked up): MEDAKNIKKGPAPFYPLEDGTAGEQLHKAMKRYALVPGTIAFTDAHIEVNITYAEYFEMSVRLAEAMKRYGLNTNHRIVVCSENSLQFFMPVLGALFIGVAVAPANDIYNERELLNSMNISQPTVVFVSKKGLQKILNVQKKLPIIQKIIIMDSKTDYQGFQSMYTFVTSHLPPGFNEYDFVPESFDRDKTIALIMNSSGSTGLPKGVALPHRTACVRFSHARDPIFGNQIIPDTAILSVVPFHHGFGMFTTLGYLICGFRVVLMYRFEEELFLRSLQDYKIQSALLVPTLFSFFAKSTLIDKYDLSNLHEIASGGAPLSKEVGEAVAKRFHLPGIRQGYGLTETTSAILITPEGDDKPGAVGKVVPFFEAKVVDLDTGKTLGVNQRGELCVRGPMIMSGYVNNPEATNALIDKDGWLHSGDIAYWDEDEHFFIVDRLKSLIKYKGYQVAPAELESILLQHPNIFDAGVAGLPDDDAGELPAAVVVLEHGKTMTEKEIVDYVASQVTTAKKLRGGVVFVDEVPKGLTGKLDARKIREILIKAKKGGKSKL

In the case of `CC(C)=CCCC(C)CC=O` (centres undefined), the result in experiment [1], in experiment [2] and in experiment [3] was inactive.
Regarding `CN(C)C(=N)N=C(N)N`, the molecule was called inactive in experiment [4]. In experiment [5], the AC50 was 100 µM (active).
`CC(=O)C=CC1=C(C)CCCC1(C)C`: in experiment [2], the call was inactive.
As to `CCCOCC(C)O` (centres undefined), the result in experiment [2] was inactive.
Regarding `O=C1C(c2[nH]c3ccc(S(=O)(=O)O)cc3c2O)=Nc2ccc(S(=O)(=O)O)cc21`, the result in experiment [2] was inactive.
For `CC(=O)OCCC(C)CC(C)(C)C` (centres undefined), the result in experiment [2] and in experiment [3] was inactive.
Take `Cc1ccc(S)cc1`: the call in experiment [2] was inactive.
On to `O=C(O)Cc1cccc2ccccc12`, for which the result in experiment [2] and in experiment [3] was inactive.
Turning to `O=C(O)CCCCCCCC(=O)O`, the result in experiment [2] and in experiment [3] was inactive.
For the molecule `CCCCC(CC)COC(=O)/C=C\C(=O)OCC(CC)CCCC` (centres undefined), the result in experiment [2] was inactive.
For `CCCCCCCCCCCCN`, in experiment [2], the result was inactive.
Turning to `COc1c(Cl)c(Cl)c(Cl)c(Cl)c1Cl`, the call in experiment [2] was inactive.
As to `OCCOCCOCCOCCO`, the outcome in experiment [2] and in experiment [3] was inactive.
`CCCCCCCCCC=O`: the result in experiment [2] was inactive.
For the molecule `CCN(CC)c1ccc(C(=C2C=CC(=[N+](CC)CC)C=C2)c2ccc(S(=O)(=O)O)cc2S(=O)(=O)[O-])cc1`, the call in experiment [2] was inactive.
For the molecule `CCCCCCCCCCC(CO)CCCCCCCC` (centres undefined), in experiment [2], the AC50 was 9.96 µM (active).
Turning to `CC1(C)C(=O)N(Br)C(=O)N1Cl`, the call in experiment [2] and in experiment [3] was inactive.
Turning to `CC(C)CCCCCCCOC(=O)c1ccc(C(=O)OCCCCCCCC(C)C)c(C(=O)OCCCCCCCC(C)C)c1`, the molecule was called inactive in experiment [2] and in experiment [3].
In the case of `O=C(O)c1ccc(C(=O)O)cc1`, the molecule was called inactive in experiment [3].
Regarding `NCCCCCCN`, the outcome in experiment [3] was inactive.
Turning to `CCCCC[Si](OCC)(OCC)OCC`, the result in experiment [2] and in experiment [3] was inactive.
As for `C=O`, the molecule was called inactive in experiment [2] and in experiment [3].
Consider `OC1OC[C@@H](O)[C@H](O)[C@H]1O` (some centres undefined), for which the molecule was classed as inactive in experiment [2] and in experiment [3].
As to `CC(C)C[C@H]1C(=O)N2CCC[C@H]2[C@]2(O)O[C@](NC(=O)[C@@H]3C=C4c5cccc6[nH]c(Br)c(c56)C[C@H]4N(C)C3)(C(C)C)C(=O)N12`, the call in experiment [2] and in experiment [3] was inactive.
As to `CCCCCCCCCCCCCCCCCC(=O)OCC(CC)CCCC` (centres undefined), the result in experiment [2] and in experiment [3] was inactive.
Regarding `C=CC[N+](C)(C)CC=C`, the molecule was classed as inactive in experiment [3].
As to `O=C1c2ccccc2C(=O)N1SC1CCCCC1`, the molecule was called inactive in experiment [3].
As for `CC(C)(C#N)c1cc(Cn2cncn2)cc(C(C)(C)C#N)c1`, the AC50 in experiment [3] was 30 µM (active).
Take `BrC1CCC(Br)C(Br)CCC(Br)C(Br)CCC1Br` (centres undefined): the outcome in experiment [2] and in experiment [3] was inactive.
As for `OCCN1CCNCC1`, the molecule was called inactive in experiment [2] and in experiment [3].
As to `CC(=O)OCCOC(C)=O`, the outcome in experiment [3] was inactive.
For the molecule `CCCCOCCOCCOCCOCCO`, the molecule was classed as inactive in experiment [3].
Take `CCCC1CCC(=O)O1` (centres undefined): the call in experiment [3] was inactive.
On to `O=C[C@@H](O)[C@H](O)[C@H](O)CO`, for which the result in experiment [2] and in experiment [3] was inactive.
Consider `C[Si](O[Si](C)(C)C)O[Si](C)(C)C`, for which the molecule was classed as inactive in experiment [3].
Regarding `CN(C)CCCN`, the molecule was called inactive in experiment [2] and in experiment [3].
With `NC(=O)NC1NC(=O)NC1=O` (centres undefined), the molecule was classed as inactive in experiment [2] and in experiment [3].
On to `O=C1NC(=O)c2ccccc21`, for which the outcome in experiment [3] was inactive.
In the case of `CCCCCCCCC=O`, the outcome in experiment [2] and in experiment [3] was inactive.
As to `NCCCN1CCOCC1`, the call in experiment [2] and in experiment [3] was inactive.
As to `C=C(C)C(=O)O`, the molecule was called inactive in experiment [2] and in experiment [3].
On to `CC1=CC(=O)NS(=O)(=O)O1`, for which the molecule was classed as inactive in experiment [2] and in experiment [3].
With `CC(C)=CCC[C@](C)(O)[C@@H]1CC=C(C)CC1`, the outcome in experiment [2] and in experiment [3] was inactive.
Regarding `CC1(C)[C@@H]2CC[C@@]1(C)[C@H](O)C2`, the outcome in experiment [2] and in experiment [3] was inactive.

By AC50 is commonly meant the concentration giving half of the maximal activity seen.
